# Source: PubChem BioAssay
# Calls of active or inactive are those of the source. How the calls were made is not given here.
# Experiment: inhibition of 3D7 malaria parasite growth – strain 3D7 (AID 2306);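 further: 0% = DMSO wells and 100% = chloroquine plus artemisinin control wells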
# Settings: P. falciparum 3D7 erythrocytic growth, LDH absorbance, 72 h; at 2 µM; hits give high values
row,SMILES,growth inhibition
1,COc1ccc2nccc([C@@H](O)CN3CCC(NCc4cc5ccccc5o4)CC3)c2c1,96% (active)
2,Oc1ccc(-c2cncc(NCc3ccc(F)c(F)c3)c2)cc1,95% (active)
3,Cc1cc(C(=O)Nc2ccc3c(ccn3C3CCCN(Cc4ccc(C(F)(F)F)cc4F)CC3)c2)no1 (stereo not given),92% (active)
4,O=C(Nc1nc(-c2ccccn2)cs1)c1ccc(S(=O)(=O)N2CCc3ccccc32)cc1,89% (active)
5,Cc1cc(NC2CCCC2)nc(Nc2ccccc2F)n1,97% (active)
6,COc1ccc2nccc([C@@H](O)CN3CCC(NCCOc4cc(F)cc(F)c4)CC3)c2c1,101% (active)
7,CN1CCCN(Cc2cccc(-c3cccc(NS(=O)(=O)c4cccc5cccnc45)c3)c2)CC1,97% (active)
8,Cc1nc(-c2cccc(Nc3nccc(NCC(O)c4ccccc4C)n3)c2)cs1 (stereo not given),92% (active)
9,N#Cc1cccc(Nc2nccc(NCC(O)c3ccccc3C(F)(F)F)n2)c1 (stereo not given),98% (active)
10,CCCCNCc1ccc(-c2nc(CN(Cc3ccc(Cl)c(Cl)c3)C(=O)CN(C)C)cs2)cc1,100% (active)
11,COc1cc2nc(NCC3CCN(c4nc(N)c5cc(OC)c(OC)cc5n4)CC3)nc(N)c2cc1OC,92% (active)
12,CN1CCC(NCc2ccc(-c3ccc(S(=O)(=O)NCc4ccccc4)c(F)c3)cc2)CC1,99% (active)
13,O=C(Nc1cccc(-c2csc(-c3ccccc3)n2)c1)c1cccs1,89% (active)
14,CC(C)(C)Nc1cc(C2CC2)nc(-c2ccccn2)n1,88% (active)
15,CCOc1ccc(C=CC(=O)Nc2ccc3nc(N4CCOCC4)cc(C)c3c2)cc1OC,92% (active)
